Assay results: PubChem BioAssay
Entries with a potency or affinity are not part of this list. Records with an inconclusive call do not appear. The source made the active and inactive calls. The rule behind the calls is not given here.

Experiment: OVCAR-3 cell viability loss – plate reader, dry powder samples, PAX8 inhibitor project, dose response (AID 743044)
Conditions: NIH:OVCAR-3 ovarian cancer cell viability; max activity: at 35 µM, hits give low values unless noted; series mostly up to 50 µM

SMILES | max activity
C[C@@H]1CN([C@@H](C)CO)C(=O)c2cccc(NC(=O)c3ccncc3)c2O[C@@H]1CN(C)S(=O)(=O)c1cccs1 | 14.9% [at 2.1 µM, hits give low values] (inactive)
C[C@@H]1CCCCO[C@H](CN(C)C)[C@H](C)CN([C@H](C)CO)C(=O)c2cc(NC(=O)Nc3cccc4ccccc34)ccc2O1 | 24.8% [at 4.2 µM, hits give low values] (inactive)
COc1ccc(S(=O)(=O)Nc2ccc3c(c2)CC(=O)N([C@H](C)CO)C[C@H](C)[C@@H](CN(C)Cc2ccc(-c4ccccc4)cc2)O3)cc1 | 36.7% [at 2.1 µM, hits give low values] (inactive)
C[C@H]1CCCCO[C@@H](CN(C)C(=O)Nc2ccc(C(F)(F)F)cc2)[C@@H](C)CN([C@@H](C)CO)C(=O)c2cc(NS(=O)(=O)c3cn(C)cn3)ccc2O1 | -16.1% (inactive)
Cc1ccc(S(=O)(=O)Nc2ccc3c(c2)C(=O)N([C@@H](C)CO)C[C@@H](C)[C@H](CN(C)S(=O)(=O)c2ccc(Cl)cc2)OCCCC[C@@H](C)O3)cc1 | 20.2% [at 0.26 µM, hits give low values] (inactive)
C[C@H](CO)N1C[C@H](C)[C@@H](CN(C)Cc2ccc(Cl)c(Cl)c2)OCCCC[C@H](C)Oc2ccc(NS(=O)(=O)c3ccccc3)cc2C1=O | -29.2% [at 2.1 µM, hits give low values] (inactive)
C[C@@H]1CCCCO[C@@H](CN(C)C(=O)Cc2ccccc2)[C@@H](C)CN([C@@H](C)CO)C(=O)c2cc(NC(=O)Nc3ccc(C(F)(F)F)cc3)ccc2O1 | -12.2% [at 16 µM, hits give low values] (inactive)
